Measurements from the supplement of paper PMC3334620.
Whole data set: some 33,000 sequences, median “E-score (-0.5 to 0.5)” near -0.016, cut for the highest 2% near 0.31. This is one part of a sample in which the highest values are shown more often than they occur.

Molecular target: Cst6 (UniProt P40535)
Experiment: PBM E-score (8-mer binding enrichment) (E-score (-0.5 to 0.5)); higher = stronger / more preferred TF binding
Details: protein concentration: 200 nM; construct: GST-DNA-binding domain
In short: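 The E-score, a modified Wilcoxon-Mann-Whitney statistic, was computed by the Universal PBM Analysis Suite for every ungapped eight-base word pooled with its reverse complement. Scans behind it were normalised with masliner after bound GST-tagged yeast transcription factors were detected with fluorescent anti-GST. The proteins, at about 100-200 nM, had been applied to universal all-10-mer Agilent arrays made double-stranded by primer extension.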

Sequence of UniProt P40535 (P40535 whole entry): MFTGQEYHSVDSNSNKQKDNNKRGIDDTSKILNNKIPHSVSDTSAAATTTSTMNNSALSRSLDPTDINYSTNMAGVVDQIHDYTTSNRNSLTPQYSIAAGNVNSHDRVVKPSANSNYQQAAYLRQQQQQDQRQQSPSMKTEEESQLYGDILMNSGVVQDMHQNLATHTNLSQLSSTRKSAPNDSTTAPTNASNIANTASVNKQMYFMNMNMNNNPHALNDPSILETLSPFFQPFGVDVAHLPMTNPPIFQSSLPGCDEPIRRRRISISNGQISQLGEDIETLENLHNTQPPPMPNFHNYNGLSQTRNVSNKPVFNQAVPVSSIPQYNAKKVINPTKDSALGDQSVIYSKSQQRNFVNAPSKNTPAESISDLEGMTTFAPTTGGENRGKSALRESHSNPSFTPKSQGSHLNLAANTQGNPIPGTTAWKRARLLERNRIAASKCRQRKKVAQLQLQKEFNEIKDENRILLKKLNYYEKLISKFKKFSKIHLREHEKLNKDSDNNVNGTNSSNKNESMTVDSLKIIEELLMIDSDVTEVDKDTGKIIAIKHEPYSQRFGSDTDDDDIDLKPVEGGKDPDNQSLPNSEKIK

Sequence | PBM E-score
TCAAGCGA | -0.00748
GAGCCTCC | -0.278
AATGTAAC | 0.0559
ACATGCAT | 0.0333
ACGACGCA | 0.145
AAATCATC | 0.175
TGCTACAA | 0.0326
CGATTGTA | 0.0905
ACGTAAGG | 0.347
CCTGACGC | -0.0402
ATACAGCC | -0.059
ATTGCGTC | 0.34
CAATATGA | 0.245
ACCGGGAG | -0.317
CTTATGCC | 0.0646
CTGCCGCA | 0.0518
TTCATAAA | 0.212
GCTATACC | -0.19
AATATTGG | 0.0316
AATATGTC | 0.319
GGGTGACA | 0.243
CATGACCC | -0.0425
ATCAGACA | -0.00162
CTAATTTA | 0.321
GGTATTTA | 0.0257

Sequence | PBM E-score
ATCGGAGA | -0.197
GGATATAA | 0.236
ATAGAAGG | -0.208
CGGAAGCA | 0.151
AGCCGATA | -0.0664
CATGATCA | 0.231
CAGACTTA | -0.094
CTTATGTC | 0.105
ACACACAG | 0.107
CCATGACC | 0.0749
ATAATTAT | 0.342
CGCCCCAA | 0.0361
AGGGCGCA | -0.0682
CTGAAATC | 0.0366
AAAGGCAC | 0.189
CTTCTTCC | -0.212
CGTCAACG | 0.344
GCACCAAA | 0.0915
AATATGTG | 0.25
GATGACTA | 0.171
CATGATAA | 0.155
ACACGTAG | 0.0917
ACTCATTC | 0.103
AAATACAA | 0.321
AGGTCATG | 0.221

Sequence | PBM E-score
GCACGGCA | 0.353
CATGCGGA | -0.0527
AAACGTCC | -0.0706
CGTCACCA | 0.484
CCTTGGCA | -0.209
GTGATAAA | 0.201
CCCAGGGA | -0.37
AATACGTG | 0.176
ACGTACGG | 0.149
CGAAGTCA | 0.0581
ACGTCACT | 0.495
AGACGCCA | -0.108
CCGTCGAA | 0.0203
AATGGTGA | 0.184
AGCAGAAC | -0.0649
CTACGTAA | 0.451
CTAACAGC | -0.00671
CGTTCTTC | 0.151
CGGCGCCC | 0.143
AGTGGAGC | -0.165
CATTGACA | 0.0835
AGCTAAGC | -0.156
AAAGCGGC | 0.151
TATGACCA | 0.202
GCATCATA | 0.339

Sequence | PBM E-score
AACGTCTG | 0.0755
ATAATCAG | 0.106
ACTTTTCA | 0.133
CTGACGAC | 0.216
ACCTTTTC | -0.133
TATGATCA | 0.207
AACGGCAT | 0.346
AACCTACG | -0.043
ATGTGTCA | 0.286
CATGTCAG | 0.144
CTAGTCAA | -0.127
AACAAGAA | 0.237
ATGACGCC | 0.442
CGACCTAA | 0.11
AGTATGTC | 0.155
GGGCGGGA | -0.0359
CGGTCACC | 0.0497
CAAAAAAG | 0.254
GGACAAAA | 0.106
GGACCTAA | -0.105
ACGTCAGA | 0.464
ATCACGTG | 0.135
CAGTTGGC | -0.175
CCTTCGAG | -0.21
GATGTCAC | 0.448

Sequence | PBM E-score
ACGTAACC | 0.414
GGCGTCAC | 0.431
ATTGCGTA | 0.415
GCTTGATA | 0.162
TAATGTCA | 0.356
ACATTGCA | -0.0281
ATAATGTA | 0.203
CTCTATAC | -0.125
GTGTCATA | 0.249
AGGATGCC | 0.0165
ACTCAAAC | 0.158
ACATGACT | -0.0377
TACTCCCA | -0.0234
TCTTGACA | 0.053
ATAAATTA | 0.373
GCGCCTAC | 0.136
CATGACAA | 0.14
ATTATGAA | 0.292
GCACAGAA | 0.109
CCATATTA | 0.0718
TATTAAAA | 0.323
ACGCTCAT | 0.114
CAACGTTC | -0.13
AATCTGAG | -0.0919
ATGTCAGG | 0.176

Sequence | PBM E-score
AGGCGACT | -0.103
AGGCGTCA | 0.256
TCCGACGA | -0.0151
CCGTCATA | 0.363
TTATATAA | 0.24
AGTCATAA | 0.217
AAATGACC | 0.102
GGTAGGCA | -0.184
AGTCATGC | -0.0259
CTGATGCC | 0.113
CTTCATAA | 0.182
TGACATCA | 0.496
AATAGCCC | -0.132
TATGACGA | 0.424
ATGATGAC | 0.378
AACGTCGG | -0.174
CAGACAGG | -0.15
GCCGCGGC | 0.31
AGTAAGGA | -0.0515
CTTACGCA | 0.249
GAAATAAC | 0.148
CTTCCCGA | -0.0284
CCGCGTCA | 0.34
AACGTCCC | -0.173
CCGTAAGC | -0.0303

Sequence | PBM E-score
ACTACGTA | 0.343
CGCGCCGC | 0.326
AGTCAATC | 0.0291
ATGTCAAC | 0.251
CTTCCTGA | 0.112
CGTCATAG | 0.468
GTCGTCAA | 0.147
ACGGTTCC | -0.0941
ACGCCGTC | 0.389
CCCTAGGA | -0.295
AAGCCATG | -0.124
CGCGCGGC | 0.378
AATTATTG | 0.252
AGGATACC | -0.251
CCTCATCA | 0.161
AGCCTCGC | -0.0857
CAATATTC | -0.0581
ATGTCATC | 0.432
ATTCTGGA | 0.122
CATATATG | 0.341
CATACGCA | 0.147
CATTACGA | 0.205
AAAAGAGG | -0.121
CGATGAAG | 0.0389
CTGACATA | 0.324
